MEKK2mut PB1 HTS – MEK5 binding signal on mutant MEKK2 PB1, primary screen, biochemical, multiplex bead flow cytometry, Alexa488-MEK5. 290,000 compounds, 0.35% hits. Alexa488-MEK5 binding to MEKK2 mutant. percent response, % at 10 µM; in the data active = percent response above about 24%, passing the limit was not always enough
DNA FID counter – compounds displacing fluorescent DNA intercalator, primary screen, artefact control for HCV NS3 helicase inhibitor project, biochemical, FID fluorescence; DNA fluorescent intercalator displacement; inhibition, % at 7.9 µM; 290,000 compounds, 0.17% hits; in the data active = inhibition above about 37%;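 also: higher means more ethidium bromide displaced from hairpin DNA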
MEKK2wt PB1 HTS – modulators of MEK5 binding to wildtype MEKK2, primary screen, biochemical, multiplex bead flow cytometry, Alexa488-MEK5. binding response (% of control), % at 10 µM. Alexa488-MEK5 binding to MEKK2 WT; actives lie on both sides. 290,000 compounds, 1.1% hits; in the data active = binding response below about 67% or above about 130%
MEKK3 PB1 HTS – modulators of MEKK3-MEK5 PB1 binding, primary screen, biochemical, wildtype MEKK3, multiplex bead flow cytometry, Alexa488-MEK5 | Mitogen-activated protein kinase kinase kinase 3 (Homo sapiens), Q99759 | bead-based flow cytometry, Alexa488-MEK5 binding to MEKK3; actives lie on both sides; 0 = blocked by unlabeled MEK5, 100 = vehicle | binding response (% of control), % at 10 µM | 290,000 compounds, 1.4% hits;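 active = binding response more than 3 SD above or below the average of its plate-row segment, actives on both sides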;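 also: Alexa488 bead fluorescence after subtracting the streptavidin-only scavenger bead signal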
Target sequence (Q99759 whole entry, looked up): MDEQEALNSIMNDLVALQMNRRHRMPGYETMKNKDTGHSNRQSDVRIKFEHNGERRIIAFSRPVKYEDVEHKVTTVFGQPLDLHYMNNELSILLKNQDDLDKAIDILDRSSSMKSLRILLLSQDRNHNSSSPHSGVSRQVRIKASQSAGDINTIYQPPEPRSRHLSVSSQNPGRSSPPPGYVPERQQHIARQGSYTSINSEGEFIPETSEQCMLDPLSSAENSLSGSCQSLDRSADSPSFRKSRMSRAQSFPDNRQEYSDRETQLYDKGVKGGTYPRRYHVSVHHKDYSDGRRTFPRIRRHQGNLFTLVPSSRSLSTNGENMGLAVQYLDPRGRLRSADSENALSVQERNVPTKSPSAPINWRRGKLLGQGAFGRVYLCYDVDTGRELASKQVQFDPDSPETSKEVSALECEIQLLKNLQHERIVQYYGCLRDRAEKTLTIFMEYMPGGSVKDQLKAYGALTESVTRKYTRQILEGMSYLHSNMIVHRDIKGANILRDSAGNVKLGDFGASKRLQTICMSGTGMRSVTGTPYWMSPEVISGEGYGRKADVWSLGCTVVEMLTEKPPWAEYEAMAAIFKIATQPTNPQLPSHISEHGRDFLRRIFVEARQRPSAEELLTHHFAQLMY
dFosB activator – activators of delta FosB homodimer, primary screen, biochemical, fluorescence polarization, TAMRA-CDK5 oligo, single point; Protein FosB (Mus musculus), P13346; purified delta FosB; percent of positive-control signal above neutral wells; activation, % at 25 µM; 340,000 compounds, 0.99% hits; AID 493131, 2011;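 active = mean activation above about 17%, with every replicate also reaching it, limit read from the data, passing the limit was not always enough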
MEKK2wt confirm – modulators of MEK5 binding to wildtype MEKK2, confirmation, biochemical, single concentration, multiplex bead flow cytometry. shares compounds with MEKK3 PB1 HTS. Alexa488-MEK5 binding to MEKK2 WT; actives lie on both sides. binding response (% of control), % at 10 µM. 5,900 compounds, 2.4% hits; in the data active = binding response below about 16% or above about 210%; inactive = in between
MEKK2mut confirm – mutant MEKK2 PB1-MEK5 binding signal retest – biochemical, single concentration, multiplex bead flow cytometry, confirmation | shares compounds with MEKK3 PB1 HTS | Alexa488-MEK5 binding to MEKK2 mutant | 5,900 compounds, 2% hits | percent response, % at 10 µM; in the data active = percent response mostly above about 71%, no sharp cut-off; inactive = mostly below about 38%;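 also: higher means compound restores mutant binding toward wildtype level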
MEKK3 confirm – MEKK3 wild-type PB1 binding to MEK5, inhibitors, confirmation, biochemical, bead multiplex flow cytometry, single concentration, wildtype; shares compounds with MEKK3 PB1 HTS; Alexa488-MEK5 binding to MEKK3; hits give low values; binding response (% of control), % at 10 µM; 5,900 compounds, 1.8% hits; AID 1894, 2009;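 active = binding response below 72% of control, or above a set upper limit, though filed actives all read lower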;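 also: lower values mean stronger disruption of MEK5 binding to MEKK3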
A number is an active result; [ ] = remark or other dose. This is a sample that favours compounds with a hit; in the whole collection about 2.9% have one here.

Screening CCN1CCN(C(=S)Nc2ccc3nc(N4CCN(C)CC4)cc(C)c3c2)CC1 returned MEKK2mut PB1 HTS inactive, DNA FID counter inactive, MEKK2wt PB1 HTS inactive, MEKK3 PB1 HTS inactive and dFosB activator inactive.
CN1CCN(c2ccccc2NC(=O)c2ccc(-c3ccc(Br)cc3)o2)CC1 was read as MEKK2mut PB1 HTS inactive, DNA FID counter inactive, MEKK2wt PB1 HTS inactive, MEKK3 PB1 HTS inactive and dFosB activator inactive.
`COc1cccc(C(=O)COc2cccc(NC(=O)c3ccco3)c2)c1` gave MEKK2mut PB1 HTS inactive, DNA FID counter inactive, MEKK2wt PB1 HTS inactive, MEKK3 PB1 HTS inactive and dFosB activator inactive.
Cc1[nH]n(-c2ccccc2)c(=O)c1/C=N/NC(=O)COc1ccccc1[N+](=O)[O-] was read as MEKK2mut PB1 HTS inactive, DNA FID counter inactive, MEKK2wt PB1 HTS inactive, MEKK3 PB1 HTS 158, dFosB activator inactive, MEKK2wt confirm inactive, MEKK2mut confirm inactive and MEKK3 confirm inactive.
Screening O=C(Nc1ccccc1)C(c1ccccc1)c1ccccc1 returned MEKK2mut PB1 HTS inactive, DNA FID counter inactive, MEKK2wt PB1 HTS inactive, MEKK3 PB1 HTS inactive and dFosB activator inactive.
Screening CCn1c(N2CCN(S(=O)(=O)c3ccc(OC)cc3)CC2)nc2ccccc21 returned MEKK2mut PB1 HTS inactive, DNA FID counter inactive, MEKK2wt PB1 HTS inactive, MEKK3 PB1 HTS inactive and dFosB activator inactive.
`COc1ccc(CNCc2cccn2C)cc1` gave MEKK2mut PB1 HTS 28, DNA FID counter inactive, MEKK2wt PB1 HTS inactive, MEKK3 PB1 HTS inactive, dFosB activator inactive, MEKK2wt confirm inactive, MEKK2mut confirm inactive and MEKK3 confirm inactive.
`Cn1c(=NC(=O)COc2ccccc2)sc2ccccc21` gave MEKK2mut PB1 HTS inactive, DNA FID counter inactive, MEKK2wt PB1 HTS inactive, MEKK3 PB1 HTS 74.0[inhibitor], dFosB activator inactive, MEKK2wt confirm inactive, MEKK2mut confirm inactive and MEKK3 confirm inactive.
CC1(C)Cc2nc(Cl)c(C(N)=O)cc2CO1 was read as MEKK2mut PB1 HTS inactive, DNA FID counter inactive, MEKK2wt PB1 HTS inactive, MEKK3 PB1 HTS inactive and dFosB activator inactive.
`CCOCC(=O)Nc1ccc(C)c(Cl)c1` gave MEKK2mut PB1 HTS inactive, DNA FID counter inactive, MEKK2wt PB1 HTS inactive, MEKK3 PB1 HTS 77.0[inhibitor], dFosB activator inactive, MEKK2wt confirm inactive, MEKK2mut confirm inactive and MEKK3 confirm inactive.
Screening COc1ccccc1C(=O)NCCCn1cc(Br)c(C)n1 returned MEKK2mut PB1 HTS inactive, DNA FID counter inactive, MEKK2wt PB1 HTS 138, MEKK3 PB1 HTS inactive, dFosB activator inactive, MEKK2wt confirm inactive, MEKK2mut confirm inactive and MEKK3 confirm inactive.
`Cc1ccc(NC(=O)C(NC2CCCC2)c2ccccc2)cc1Cl` (configuration not stated) gave MEKK2mut PB1 HTS inactive, DNA FID counter inactive, MEKK2wt PB1 HTS 142, MEKK3 PB1 HTS inactive, dFosB activator inactive, MEKK2wt confirm inactive, MEKK2mut confirm inactive and MEKK3 confirm inactive.
`Cc1[nH]nc2c1-c1nc3ccccc3nc1C(C)(C)C2` gave MEKK2mut PB1 HTS inactive, DNA FID counter inactive, MEKK2wt PB1 HTS inactive, MEKK3 PB1 HTS inactive and dFosB activator inactive.
`CCCCNC(=S)N(CCCN(C)C)Cc1cc2cc3c(cc2[nH]c1=O)OCO3` gave MEKK2mut PB1 HTS inactive, DNA FID counter inactive, MEKK2wt PB1 HTS inactive, MEKK3 PB1 HTS inactive and dFosB activator inactive.
CCN(CC)C(=O)CC(c1ccc(OC)cc1)c1c(OC)cc(OC)c2ccc(=O)oc12 (configuration not stated) was read as MEKK2mut PB1 HTS inactive, MEKK2wt PB1 HTS 145.0, MEKK3 PB1 HTS inactive, dFosB activator inactive, MEKK2wt confirm inactive, MEKK2mut confirm inactive and MEKK3 confirm inactive.
For COc1ccc(C2C(O)C(c3c[nH]c4ccccc34)=NN2C(=O)CCl)cc1 (configuration not stated) the results were MEKK2mut PB1 HTS inactive, DNA FID counter inactive, MEKK2wt PB1 HTS inactive, MEKK3 PB1 HTS inactive and dFosB activator inactive.
For O=C(Nc1nc2ccccc2s1)c1ccccc1 the results were MEKK2mut PB1 HTS inactive, DNA FID counter inactive, MEKK2wt PB1 HTS inactive, MEKK3 PB1 HTS inactive and dFosB activator inactive.
`CCn1c(SCC(=O)N/N=C/C=C/c2ccco2)nnc1-c1ccccc1` gave MEKK2mut PB1 HTS inactive, DNA FID counter inactive, MEKK2wt PB1 HTS inactive, MEKK3 PB1 HTS 128, dFosB activator inactive, MEKK2wt confirm inactive, MEKK2mut confirm inactive and MEKK3 confirm inactive.
For CCOC(=O)C1=C(CS(=O)(=O)c2ccccc2)NC(=O)NC1c1cc(OC)c(O)c(OC)c1 (configuration not stated) the results were MEKK2mut PB1 HTS inactive, DNA FID counter inactive, MEKK2wt PB1 HTS inactive, MEKK3 PB1 HTS inactive and dFosB activator inactive.
COc1ccc(/C=N/NC(=O)c2ccccc2)cc1CN1CCN(c2ccc(F)cc2)CC1 was read as DNA FID counter inactive and dFosB activator inactive.
`O=[N+]([O-])c1cccc(N/N=C/c2cccc3ccccc23)c1` gave MEKK2mut PB1 HTS inactive, DNA FID counter inactive, MEKK2wt PB1 HTS inactive, MEKK3 PB1 HTS inactive and dFosB activator inactive.
Screening c1ccc(-c2cc3c(nn2)CCc2nonc2-3)cc1 returned MEKK2mut PB1 HTS inactive, DNA FID counter inactive, MEKK2wt PB1 HTS inactive, MEKK3 PB1 HTS 72[inhibitor], dFosB activator inactive, MEKK2wt confirm inactive, MEKK2mut confirm inactive and MEKK3 confirm inactive.
`Cn1c(SCC(=O)N/N=C/C=C/c2ccccc2[N+](=O)[O-])nc2ccccc21` gave MEKK2mut PB1 HTS inactive, DNA FID counter inactive, MEKK2wt PB1 HTS inactive, MEKK3 PB1 HTS inactive and dFosB activator inactive.
Screening CC1CCCN(CCOc2ccc3ccccc3c2Br)C1 (configuration not stated) returned MEKK2mut PB1 HTS inactive, DNA FID counter inactive, MEKK2wt PB1 HTS 157, MEKK3 PB1 HTS inactive, dFosB activator inactive, MEKK2wt confirm inactive, MEKK2mut confirm inactive and MEKK3 confirm inactive.

Source: PubChem BioAssay (several laboratories)
